This is a sample that favours compounds with a hit; in the whole collection about 3.4% have one here.
FBW7 act = activators of human E3 ligase FBW7. Q969H0. AlphaScreen FBW7–phospho-cyclin E peptide binding, activator screen. normalized activity (activation), % at 26.1 µM. 0.13% of 650,000 active. AID 1259310; in the data active means normalized activity above about 1.9%;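 further: purified mutant Fbw7 with reduced substrate affinity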
TEAD-YAP block = TEAD-YAP interaction inhibition. inhibition, % at 9.12 µM. 1.4% of 640,000 active. HEK-TIYL cells, TEAD-Gal4/YAP UAS-luciferase luminescence; in the data active means inhibition above about 32%;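 further: 0% = median of test compound wells and 100% = reference inhibitor wells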
MITF inh = inhibitors of human MITF | AlphaScreen MITF homodimerization, bead proximity signal | AID 1259374 | O75030 | 0.91% of 650,000 active | inhibition, % at 2.6 µM; in the data active means inhibition above about 50%;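 further: 0% = vehicle wells with protein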
GPR151 ag = activators of human GPR151; 1% of 650,000 active; PathHunter beta-arrestin GPR151 cells, luminescence; activation, % at 11.2 µM; AID 1508602; Q8TDV0; in the data active means activation above about 4.9%;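 further: 0% = median of compound wells and 100% = cells with positive control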
Target sequence (Q8TDV0 whole entry, looked up): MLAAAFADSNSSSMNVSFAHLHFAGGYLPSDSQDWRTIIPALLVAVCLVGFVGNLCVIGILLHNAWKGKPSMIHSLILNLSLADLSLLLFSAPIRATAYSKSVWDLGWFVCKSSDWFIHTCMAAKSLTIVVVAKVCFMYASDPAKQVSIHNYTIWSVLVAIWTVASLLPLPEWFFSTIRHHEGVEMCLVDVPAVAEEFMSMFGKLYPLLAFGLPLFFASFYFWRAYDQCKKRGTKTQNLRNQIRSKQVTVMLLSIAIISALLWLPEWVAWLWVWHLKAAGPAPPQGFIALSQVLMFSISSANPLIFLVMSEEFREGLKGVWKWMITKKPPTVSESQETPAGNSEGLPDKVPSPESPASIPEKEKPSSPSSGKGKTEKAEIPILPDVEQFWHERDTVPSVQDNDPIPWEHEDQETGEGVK
An asterisk follows results filed as active.

SMILES	FBW7 act	TEAD-YAP block	MITF inh	GPR151 ag
c1ccc(Nc2nc(NC3CC3)c3ncn(-c4ccccc4)c3n2)cc1	0	47*	0	0
CC(C)(C)c1ccccc1OCC(=O)NN	0	36*	-5	0
CCc1ccccc1NC(=O)CC1Sc2ccc(C(F)(F)F)cc2NC1=O (configuration not stated)	0	6	12	1
CCOc1cccc(/C=C2/NC(=S)NC2=O)c1O	0	51*	11	-2
COc1ccccc1NC(=O)CN1CCC(c2nnc(-c3ccco3)o2)CC1	0	7	-16	2
COc1cc(/C=C2\SC(=Nc3ccccc3OC)NC2=O)ccc1O	0	57*	2	-2
Cc1ccc(S(=O)(=O)n2cnc3cc(C)c(C)cc32)cc1C	0	39*	23	1
O=C1/C(=C\C=C/c2ccc([N+](=O)[O-])o2)C(C(F)(F)F)=NN1c1ccccc1[N+](=O)[O-]	1	15	90*	1
Cn1c2ccccc2c(=O)c2c(=O)n(Cc3ccccc3)c(-c3ccco3)nc21	0	4	-2	0
COc1ccc(C2NC(C(=O)O)C3C(=O)N(c4ccc(F)cc4)C(=O)C23)c(OC)c1OC (configuration not stated)	0	0	8	1
COc1ccc2c(-c3ccccc3)cc(NCCCN(C)C)nc2c1	0	-13	68*	-1
CCCCOC(=O)c1ccc(Nc2nc(C)c([N+](=O)[O-])c(Nc3ccc(C(=O)OCCCC)cc3)n2)cc1	0	0	-4	2
OCCC1CCCCN1c1ccnc2c(-c3cccc(Cl)c3)cnn12 (configuration not stated)	0	90*	-7	0
CC(=O)c1cccc(NC(=O)Nc2cccnc2)c1	0	33*	6	0
OCCC1CCCCN1c1ccnc2c(-c3ccc(F)cc3)cnn12 (configuration not stated)	0	97*	-25	1
CN(C)c1ccc(/C=C(\C#N)c2nc3ccccc3[nH]2)cc1Br	0	-3	7	-1
O=C(Nc1ccc(S(=O)(=O)N2CCCCC2c2cccnc2)cc1)c1ccccc1 (configuration not stated)	0	8	-2	0
CC(C)(C)C1(C)OC(=O)C(=Cc2ccc(Br)o2)C(=O)O1 (configuration not stated)	0	-11	69*	0
c1cncc(CNc2nc(N3CCOCC3)nc3c2ncn3-c2ccsc2)c1	0	45*	10	-2
COc1ccc(Cc2noc(-c3ccc([N+](=O)[O-])cc3)n2)cc1	0	11	11	0
COc1ccc(-n2c(=S)[nH]c3cc(C(=O)Nc4ccc5c(c4)CCC5)ccc3c2=O)cc1	0	-5	-16	1
COc1cccc(C(CC(=O)NCc2cccnc2)NS(=O)(=O)c2ccc(F)cc2)c1OC (configuration not stated)	0	2	-3	1
Cc1ccc(-c2nc3cc(NC(=S)NC(=O)c4ccco4)ccc3o2)cc1	1	-46	14	0
CCCOC(=O)C1=C(C)NC2=C(C(=O)CC(c3ccc(OC)c(OC)c3)C2)C1c1cccc(Br)c1 (configuration not stated)	0	38*	-3	0
CC1CC(C)CN(S(=O)(=O)c2ccc(C(=O)Nc3nc(-c4cc5ccccc5oc4=O)cs3)cc2)C1 (configuration not stated)	0	-12	14	-1
SMILES	FBW7 act	TEAD-YAP block	MITF inh	GPR151 ag
CC(=O)Nc1ccc(N2C(=O)c3ccc(S(=O)(=O)c4ccc(C(=O)O)cc4)cc3C2=O)cc1	0	0	21	-2
Cc1nc(=O)c(-c2ccccc2)c(C)n1-c1ccc(C(=O)O)cc1	1	3	5	-1
Cc1c(C(=O)NC(C)C)sc2ncnc(N3CCN(c4ccccc4)CC3)c12	2.1*	2	18	1
O=C(Oc1cccc(-c2cnc3ccccc3n2)c1)c1ccco1	0	43*	2	-1
CCOc1ccccc1C(=O)Nc1cc(C)nn1-c1nc2ccccc2[nH]1	0	54*	-2	2
CC(Cl)C(=O)c1ccc2c(c1)CCN2C(=O)C1CC1 (configuration not stated)	0	1	-10	-1
COc1ccc(C2C(C#N)=C(N)N(c3ccc(C)cc3)C3=C2C(=O)CC(C)(C)C3)cc1OC (configuration not stated)	0	54*	0	-1
Oc1ccc(-c2noc(-c3ccc(F)cc3)n2)cc1	0	65*	-1	-9
CC(O)CNCC(=O)Nc1ccccc1Br (configuration not stated)	0	0	40	-1
c1cnc(Nc2nccc(Nc3ccc(N4CCOCC4)cc3)n2)cn1	0	-4	3	1
COc1cccc2cc(-c3ccccc3)c(=O)oc12	0	-20	-3	-8
CCc1cc2c(cc3c(=O)n(CCCC(=O)O)ncn32)s1	0	35*	-6	0
CCOC(=O)CN(c1cccc(C)c1)C1SC(=O)N(Cc2cccc(C(=O)O)c2)C1=O (configuration not stated)	1	-5	1	0
Cn1c(O)c(N=NC(N)=O)c2cc(Br)ccc21	0	-14	-7	-1
Cc1cc(C(F)(F)F)c(N)c(SCC(=O)Nc2nc3ccccc3s2)n1	0	65*	-3	1
Cc1ccc(NC(=O)c2sc3ncnc(N4CCN(c5ccccn5)CC4)c3c2C)cc1	1	16	8	-1
O=C1NC(=S)N/C1=C/c1ccc(O)c(O)c1	0	17	87*	1
O=C(/C=C/c1ccccc1[N+](=O)[O-])N1CCc2ccccc21	0	44*	-2	-1
c1cnc2ccc(Nc3nc4ncnc(Nc5ccc(N6CCOCC6)cc5)c4[nH]3)cc2c1	3.9*	36*	5	-2
COC(=O)C1=C(N)Oc2cc(C)n(CCc3ccccc3)c(=O)c2C1c1ccccc1 (configuration not stated)	0	-5	3	0
COc1ccc(Nc2nc(N3CCCC3)nc3[nH]ncc23)cc1	0	48*	-14	0
COc1ccccc1-n1c(CNC(=O)COc2ccccc2)nnc1SCC(=O)N1N=C(c2cccs2)CC1c1ccc(C)cc1 (configuration not stated)	0	41*	0	0
CCNC(=O)/C(C#N)=C/c1c(Oc2cccc(C)c2C)nc2ccccn2c1=O	0	42*	-10	-4
CN1CCN(S(=O)(=O)c2ccc(NC(=O)C(C)(C)C)cc2)CC1	0	-3	-6	-1
c1ccc(Cn2c(C3COc4ccccc4O3)nc3ncc(-c4ccncc4)cc32)cc1 (configuration not stated)	0	47*	-6	0
SMILES	FBW7 act	TEAD-YAP block	MITF inh	GPR151 ag
COc1ccc(S(=O)(=O)N(CCc2ccccc2)CC(=O)NN)cc1OC	0	-5	15	-1
CCCOc1ccc(C(CC(=O)O)NC(=O)c2ccc(C)cc2)cc1 (configuration not stated)	0	-4	-3	1
O=C1NC(=S)S/C1=C\c1ccc(O)c(O)c1	-1	-4	55*	-1
CCCNc1nc(Nc2cnccn2)nc2nc[nH]c12	0	25	3	1
c1ccc(-c2cnn(-c3ccnc(Nc4ccc(N5CCOCC5)cc4)c3)c2)cc1	0	45*	10	0
COc1cc(CO)ccc1OCc1cccc(C(=O)O)c1	0	74*	9	-10
O=C1CC(=O)Nc2cc(S(=O)(=O)Nc3ccccc3F)ccc2N1	0	7	1	0
c1ccc(-c2cn3nc4c(nc3n2)CCCC4)cc1	0	85*	3	-9
O=S(=O)(Nc1ccc2c(c1)oc1ccccc12)c1cccs1	0	-4	0	-1
CCOc1ccc2nc(N=C(NC(C)=O)NC(C)=O)nc(C)c2c1	0	-56	-7	0
Cn1cc(-c2ccc3cnc(Nc4ccc(-n5cnc(N6CCOCC6)n5)cc4)nc3n2)cn1	0	80*	13	0

Compound activity: PubChem BioAssay, The Scripps Research Institute Molecular Screening Center
